Experimental data as given in PubChem BioAssay (NCATS).
Inconclusive results are not listed. A call without a number means that no potency is given here. The source made the active and inactive calls. Calls come from the whole dose curve; as a rule, active = well fitted cell-killing curve with a large enough effect; inconclusive = small, poorly fitted or top-dose-only effect; inactive = flat fitted curve, though single readings scatter.

Assay: Cellular viability qHTS for adrenocortical cancer (ACC) cell line NCI-H295R (AID 1963990); note: nearly all actives have a fitted effect of over 60% in size
Procedure, shortened: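 IC50 and maximal efficacy derive from four-parameter logistic modelling of titration curves, with reads scaled between DMSO-only wells (0%) and doxorubicin hydrochloride (100% inhibition). Compounds spanned up to 46 uM over 48 h.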
Potency is the fitted concentration of half-maximal effect.

Row | Structure (SMILES) | Potency
1 | CC(=O)N1CCC(Nc2cc(C(=O)NC[C@H](O)CN3CCc4ccccc4C3)ncn2)CC1 | inactive
2 | C/C=C(/C(=C/C)c1ccc(OC(C)=O)cc1)c1ccc(OC(C)=O)cc1 | 23.1 µM (active)
3 | c1ccc(OCc2ccc(CCCN3CCOCC3)cc2)cc1 | inactive
4 | CCc1cccc(N(C)C(N)=Nc2cccc3ccccc23)c1 | 20.6 µM (active)
5 | NS(=O)(=O)Oc1ccc2c3c(c(=O)oc2c1)CCCCC3 | inactive
6 | CCCCCCOc1ccccc1C(N)=O | inactive
7 | Cn1ncnc1[C@H]1c2n[nH]c(=O)c3cc(F)cc(c23)N[C@@H]1c1ccc(F)cc1 | inactive
8 | O=C(CCCN1CCC(O)(c2ccc(Br)cc2)CC1)c1ccc(F)cc1 | inactive
9 | CC/C(=C(/c1ccc(O)cc1)c1ccc(OCCNC)cc1)c1ccccc1 | inactive
10 | CCCCN(CCCC)C(C(N)=O)c1ccc(OC)cc1 (stereo unspecified) | inactive
11 | N#Cc1ccc(Oc2ccc3c(c2)COB3O)cc1 | inactive
12 | Cn1cc(/C=C2\C(=O)Nc3cccnc32)c2ccccc21 | inactive
13 | O=C(O)c1c(O)c(-c2ccccc2)nc2ccccc12 | inactive
14 | COc1ccc2cc(CCC(C)=O)ccc2c1 | inactive
15 | CC(C)=CCOc1ccc(/C=C/C(=O)c2ccc(OCC=C(C)C)cc2OCC(=O)O)cc1 | 9.2 µM (active)
16 | Cc1cc(O)c2ccccc2c1O | 20.6 µM (active)
17 | CCN(CCCc1ccccc1)CCCc1ccccc1 | inactive
18 | Nc1ccc2c(c1)CN1C(=O)c3ccccc3C1=N2 | inactive
19 | CCOC(=O)c1c(N)sc2c1CCN(Cc1ccccc1)C2 | inactive
20 | OCCOc1ccc(/C(=C(/CCCl)c2ccccc2)c2ccccc2)cc1 | 25.1 µM (active)
21 | O=C1CC[C@H](N2Cc3c(OCc4ccc(CN5CCOCC5)cc4)cccc3C2=O)C(=O)N1 | inactive
22 | C[C@@H](c1ccc2nccn2c1)n1nnc2ncc(-c3cnn(C)c3)nc21 | inactive
23 | COc1ccc(-n2c(SCCCN3C(=O)c4cccc5cccc(c45)C3=O)nnc2-c2ccncc2)cc1 | inactive
24 | Cn1cc(C(=O)[C@@H]2CCc3nc[nH]c3C2)c2ccccc21 | inactive
25 | CCCCC(CC)CN1CN(CC(CC)CCCC)CC(C)(N)C1 (stereo unspecified) | inactive
26 | COc1ccc(-n2nc(CCC(=O)N(C)O)cc2-c2ccc(Cl)cc2)cc1 | 16.4 µM (active)
